What follows are sequences tested against RIPE3b1 activator (MafA, endogenous) (Mus musculus, UniProt Q8CF90 SEQ:1-359) (assay: competition; B4/5 roughly 20-fold more effective competitor than B4). Conditions: protein: extract; tags: beta cell line nuclear extract (betaTC-3, Min6); label: 32P; dsDNA, one strand shown.
Chain of RIPE3b1 activator (MafA, endogenous) (Q8CF90 whole entry): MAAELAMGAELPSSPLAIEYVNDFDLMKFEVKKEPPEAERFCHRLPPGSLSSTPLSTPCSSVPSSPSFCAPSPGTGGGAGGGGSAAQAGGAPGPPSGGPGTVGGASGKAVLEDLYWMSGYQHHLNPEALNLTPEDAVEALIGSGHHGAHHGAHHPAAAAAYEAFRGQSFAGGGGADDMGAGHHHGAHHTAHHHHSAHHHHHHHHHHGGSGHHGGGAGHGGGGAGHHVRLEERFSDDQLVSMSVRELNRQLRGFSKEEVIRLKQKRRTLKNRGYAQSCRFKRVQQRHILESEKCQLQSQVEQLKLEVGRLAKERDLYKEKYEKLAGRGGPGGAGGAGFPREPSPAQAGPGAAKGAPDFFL
Description: To define the factors associated with B4 and B5 mediated regulation, gel shift experiments were performed with probes spanning B4, B5, and B4+B5 (B4/5) and βTC-3 or MIN6 cell nuclear extracts (FIG. 12). Two common protein-DNA complexes were detected with the B4 and B4+B5 probes (labeled as A and B in FIG. 12B), whereas no binding was found with B5 (data not shown). The binding affinity of B4 and B4/5 for these complexes was determined with the wild type and B4+B5 double mutant site (B4+B5MT) competitors.
With AGCTTTCTTTTTGCAAAGCACAGCAT the binding signal was roughly 20 fold.

Reference: patent US20050118148, “Compositions and methods related to mammalian Maf-A” (published 2005)
